Ba/F3 V617F tox – lowers viability of Ba/F3 cells expressing EpoR and JAK2V617F | ATP luminescence | inhibition, % at 5.6 µM | 1.1% of 220,000 active | AID 1446;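 active = inhibition above the campaign mean plus 3 SD over all tested compounds, cut at about 24% in these data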;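 also: cytokine-independent growth of Ba/F3 cells driven by EpoR plus mutant JAK2; 0% = DMSO-treated cells and 100% = JAK inhibitor I control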
IEC-6 cytotox – counter-screen for KLF5 inhibitors: cytotoxicity in IEC-6 cells | IEC-6 cytotoxicity, luminescence viability | inhibition, % at 5 µM | 0.78% of 290,000 active; in the data active = inhibition above about 22%;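 also: 0% = plate median of test compound wells and 100% = cytotoxic reference compound wells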
aSyn 5UTR inh – 5' untranslated region of α-synuclein, MLPCN primary screen. AID 1813. alpha-synuclein 5'UTR reporter, inhibitor activity. inhibition, % (tested at 7.5 µM). 0.82% of 300,000 active; in the data active = inhibition above about 60%; inconclusive = no clear call, values can overlap the other calls;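 also: H4 neuroglioblastoma cells stably carrying SNCA 5'UTR luciferase fusion; 0% = DMSO wells and 100% = positive control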
BaF3 parental – reduces parental Ba/F3 cell viability, JAK2V617F counter-screen | CellTiter-Glo ATP luminescence | inhibition, % at 5.6 µM | 1.1% of 220,000 active;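 active = inhibition above a per-campaign cutoff, the mean inhibition of all tested compounds plus 3 SD, cut at about 27% in these data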;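 also: 0% = DMSO wells and 100% = JAK Inhibitor I control wells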
KLF5 inhibitor – suppresses KLF5 promoter-driven expression; inhibition, % at 5 µM; DLD-1 KLF5 promoter-luciferase reporter, luminescence; 0.23% of 290,000 active;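 active = inhibition above a per-plate limit of that plate's mean compound inhibition plus 3 SD, cut at about 60% in these data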;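 also: 0% = DMSO wells and 100% = LY294002 at 200 µM; higher means less KLF5 promoter-driven luciferase light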
APP 5UTR inh – APP translation inhibition | inhibition, % at 2 µM | SH-SY5Y APP 5'UTR-luciferase reporter, luminescence | 0.82% of 190,000 active | AID 1285;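 active = inhibition above a set limit, derived from the sample mean plus 3 SD, cut at about 45% in these data; inconclusive = one replicate passes the limit while the other fails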
Starred values were filed as active, the others as inactive; ? = inconclusive; . = not tested or not shown. Most compounds without a hit are left out; they make up all but 2.1% or so of the library.

SMILES	Ba/F3 V617F tox	IEC-6 cytotox	aSyn 5UTR inh	BaF3 parental	KLF5 inhibitor	APP 5UTR inh
CS(=O)(=O)c1nc(-c2ccc(F)cc2)cc(C(F)(F)F)n1	15	25*	-126	8	-41	30
COc1cc(NCCC(=O)c2cccs2)c(OC)cc1Cl	3	0	26	6	0	8
Cc1c(C(=O)C(=O)N2CC=C(c3ccccc3)CC2)c2ccccc2n1C	77*	47*	55	28*	38	82*
COc1ccc(C2NN=C(c3c[nH]c4ccccc34)C2O)cc1 (stereo unspecified)	.	1	-12	.	-5	.
Cc1ccc(-c2nc3cc(NC(=O)C(C)C)ccc3o2)cc1	0	-1	-7	28*	-230	-147
O=S(=O)(c1ccc(Cl)cc1)c1snnc1-c1ccccc1	44*	-3	116*	33*	8	96*
O=C(Cn1c(C(F)(F)F)nc2ccccc21)N/N=C/c1ccco1	2	6	2	1	2	0
COc1ccc(/C=C2\CCc3ccccc3C2=O)cc1CN1CCOCC1	0	-9	62*	-2	-29	.
Cc1ccccc1N/C(=N/S(=O)(=O)c1cc(F)ccc1F)c1ccccc1	.	-2	0	.	-1	.
CCOC(=O)C1CCCN(/C=C2\SC(=S)N(CC)C2=O)C1 (stereo unspecified)	0	-8	2	-4	-36	.
CCCn1cnc2cc(NC(=O)c3cccs3)ccc21	-2	-2	-113	2	-118	-96
CCOC(=O)c1ccccc1NC(=O)CN(c1ccc(OCC)cc1)S(C)(=O)=O	27*	0	35	37*	14	52*
O=S(=O)(NCc1ccccc1)c1ccc(S(=O)(=O)NCC2CCCO2)cc1 (stereo unspecified)	-4	-2	0	0	-3	4
CCOC(=O)c1cc2c(ccn2C)n1CC(=O)N(Cc1ccccc1)c1ccc(F)cc1	0	-8	29	9	5	0
Cc1cccc(N2CCN(C(=O)/C=C/c3cccs3)CC2)c1C	1	2	-42	5	-19	4
CCCOc1ccc(/C=N/Nc2ccccc2[N+](=O)[O-])c(O)c1	-3	-2	62*	4	-28	-173
O=C(C[n+]1cc(-c2ccccc2)n2c1CCCCC2)c1ccc(Br)cc1	61*	-1	13	73*	-2	7
CC1(C)CC(=O)C2=C(C1)N(CC1CCCO1)C(=O)NC2(C(F)(F)F)C(F)(F)F (stereo unspecified)	-2	-2	10	38*	-14	7
O=C(Nc1sc2c(c1C(=O)O)CCCC2)c1ccc(F)cc1	.	2	-94	.	-2	.
CC(=O)Nc1nc(NCc2ccccc2Cl)n(-c2ccccc2)n1	.	-6	15	.	-16	.
c1cc2c(cc1C1CCCCC1)c1c3n2CCCNC3CCC1 (stereo unspecified)	13	0	87*	12	-28	33
Cc1c(NC(=O)CC(=O)Nc2c(C)n(C)n(-c3ccccc3)c2=O)c(=O)n(-c2ccccc2)n1C	-2	2	24	4	15	3
COc1ccc(/C=N/OC(=O)Nc2ccccc2OC)cc1	10	35*	-28	9	-66	-92
Cc1ccc(-c2cc3ncc(C#N)c(N)n3n2)cc1	2	-1	-48	10	-56	-76
COc1cccc(-c2nnc(NC(=O)c3cccc(F)c3)o2)c1	.	.	11	.	.	.
SMILES	Ba/F3 V617F tox	IEC-6 cytotox	aSyn 5UTR inh	BaF3 parental	KLF5 inhibitor	APP 5UTR inh
Cc1ccc(CSc2nc3ccccc3cc2C=O)cc1	2	-2	93*	3	7	94*
Cc1cccc(OCC(O)CN2CC3(C)CC2CC(C)(C)C3)c1 (stereo unspecified)	-2	-4	20	4	-21	49*
Cc1cccc2c1-c1sc(C(=O)NCCCN3CCCC(C)C3)cc1CO2 (stereo unspecified)	.	6	69*	.	-6	.
CCCCNS(=O)(=O)c1ccc(S(=O)(=O)NCc2ccncc2)cc1	33*	2	-5	39*	-34	4
CCOC(=O)c1ccc(NC(=O)NCc2ccccc2OC)cc1	6	5	28	3	-11	-25
CCc1nc2ccc(C(=O)O)cc2nc1CC	-3	-11	-63	3	-14	-53
CSCC[C@H](NC(=O)Nc1ccc(Oc2ccccc2)cc1)C(=O)O	-1	-2	2	1	-13	.
CC(NC(=O)c1ccccc1)C(=O)N/N=C/c1cccc([N+](=O)[O-])c1 (stereo unspecified)	1	14	-22	1	-2	25
CC(C)n1c(/C=C/[C@@H](O)C[C@@H](O)CC(=O)O)c(-c2ccc(F)cc2)c2ccccc21	.	8	64*	.	-40	.
Cc1ccc(O)c(NC(=O)CCC2CCCCC2)c1	73*	-2	-152	58*	-105	-64
CN(CC(=O)Nc1ccc(F)c(Cl)c1)S(=O)(=O)c1ccc2c(c1)n(C)c(=O)c(=O)n2C	.	-7	-7	.	-7	.
O=S(=O)(c1ccc(F)cc1)c1snnc1-c1ccccc1	61*	3	-76	68*	20	93*
COC(=O)c1cn(Cc2ccccn2)c(=O)c2ccccc12	-2	-2	17	-3	-5	3
O=C(Nc1cccc(Cl)c1)Nc1nccs1	1	11	-159	6	-88	-40
Cc1cccc(/C=C2\CCC(=C3SCCCS3)C2=O)c1	-3	0	85*	2	-124	-172
COc1ccc(CCn2nnc(-c3ccc(NC(C)=O)c(Cl)c3)n2)cc1	-3	-6	16	59*	-3	-4
CC(C)c1ccccc1NC(=O)COC(=O)CCN1C(=O)/C(=C\C=C\c2ccccc2)SC1=S	0	-7	73*	1	-21	32
CCCN(CCC)CCNC(=O)c1cc2c(-c3ccccc3F)nn(C)c2s1	.	11	-62	.	-20	.
CN(C)S(=O)(=O)N1CCC(Oc2ccc(C(=O)N3C[C@@H]4CCC[C@H]3C4)cc2)CC1	.	3	40	.	-15	.
O=C(N/N=C/c1cc(Br)ccc1O)c1ccccc1Cl	-2	5	67*	3	14	41
CNc1ccc(/C=C2\COc3ccccc3C2=O)cc1[N+](=O)[O-]	-1	-7	-118	4	-27	-12
O=S(=O)(O)c1cccc2c(N=Nc3ccc(O)c4ncccc34)cccc12	.	-6	9	.	-20	.
CC1=CC(=O)C=C(C)C1=NOS(=O)(=O)c1ccccc1	76*	7	12	48*	0	80*
CC(OC(=O)c1nc(Cl)ccc1Cl)C(=O)Nc1ccccc1F (stereo unspecified)	.	.	3	.	.	.
Cc1c(NC(=O)c2cc3nc(-c4ccc(Br)cc4)cc(C(F)(F)F)n3n2)c(=O)n(-c2ccccc2)n1C	2	3	16	94*	-3	12
COC(=O)C1CSC(C(=O)OC)N1C(=O)CN1CCN(c2ccccc2)CC1 (stereo unspecified)	2	-3	14	4	-19	3
COc1ccc(N2CCN(CCCNC(=O)C(=O)c3c[nH]c4ccccc34)CC2)cc1	.	-8	30	.	-12	.
CC(C)N=c1scc(-c2ccco2)n1/N=C/c1ccc(O)c(O)c1	96*	9	.	73*	-39	-2
C[N+]1(CC(=O)NNc2c3ccccc3nc3ccccc23)CCOCC1	17	1	-6	29*	9	-17
